# Measured values from the supplement of paper PMC10127200.
# Counter-ions that a name gives are not always drawn.
# Columns and labels:
# Assay in all cases: Euclidean distance of Cell Painting phenotypic profile (signed KS, 77 features) to DMSO centroid (dimensionless distance); 5 or 10 uM (library dependent); higher = stronger phenotypic change vs DMSO (phenoactivity)
# Conditions in all cases: 48 h
# 786-O = tested on: 786-O
# Procedure, shortened: (§1)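 Phenoactivity is defined as the Euclidean distance from a compound profile to the median vehicle profile. Each profile comprised 77 Harmony features, scored as signed Kolmogorov-Smirnov statistics versus same-plate vehicle wells, then plate-position corrected, correlation-weighted and replicate-averaged at the top dose. Five cancer lines and one healthy fibroblast line were exposed to library compounds for 48 h at 10 or 5 uM (0.1% DMSO final).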
# A549 = tested on: A549
# Procedure, shortened: as §1
# DU145 = tested on: DU145
# Procedure, shortened: as §1
# FB = tested on: FB
# Procedure, shortened: as §1
# HEPG2 = tested on: HEPG2
# Procedure, shortened: as §1
# OVCAR4 = tested on: OVCAR4
# Procedure, shortened: as §1
SMILES,Euclidean distance (786-O),Euclidean distance (A549),Euclidean distance (DU145),Euclidean distance (FB),Euclidean distance (HEPG2),Euclidean distance (OVCAR4)
CC(=O)CCCCn1c(=O)c2c(ncn2C)n(C)c1=O [Pentoxifylline],1.07,0.613,1.06,1.39,0.754,1.67
CCOC(=O)C1=C[C@]2(CC)CCCN3CCc4c(n1c1ccccc41)[C@@H]32 [Vinpocetine],1.12,0.68,0.699,0.994,0.98,1.81
COc1cc(Nc2ncc(F)c(Nc3ccc4c(n3)N(COP(=O)(O)O)C(=O)C(C)(C)O4)n2)cc(OC)c1OC [Fostamatinib (R788)],2.67,4.8,3.08,3.33,2.44,3.7
COc1ccccc1N1CCN(CCN2C(=O)CC3(CCCC3)CC2=O)CC1,1.45,1.72,1.3,1.24,1.77,1.54
Cc1nn(-c2ccccc2)c(C)c1C=NN1CCN(Cc2ccccc2)CC1,1.24,1.25,0.724,0.733,1.16,1.34
CCCC(CCC)C(N)=O [Valpromide],0.509,1.08,1,1.42,0.77,1.44
COC(=O)[C@@H]1[C@H]2C[C@H]3c4[nH]c5ccccc5c4CCN3C[C@@H]2CC[C@@H]1O [Yohimbine HCl],1.79,0.764,0.901,0.844,0.549,0.758
N#Cc1c(O)c2c(-c3ccc(-c4ccccc4O)cc3)csc2[nH]c1=O,1.12,1.26,0.976,0.818,0.746,1.78
CN(C)c1cc(CNCC(C)(C)C)c(O)c2c1C[C@H]1C[C@H]3[C@H](N(C)C)C(O)=C(C(N)=O)C(=O)[C@@]3(O)C(O)=C1C2=O [Omadacycline tosylate],1.25,0.879,1.21,1.14,0.757,1.46
CCCC1O[C@@H]2C[C@H]3[C@@H]4CCC5=CC(=O)C=C[C@]5(C)[C@H]4[C@@H](O)C[C@]3(C)[C@]2(C(=O)CO)O1 (some centres not stated) [Budesonide],3.14,1.89,2.06,3.49,2.09,2.47
CC[C@@H]1C(=O)N(C)c2cnc(Nc3ccc(C(=O)NC4CCN(C)CC4)cc3OC)nc2N1C1CCCC1,3.46,3.75,3.25,3.72,2.48,3.25
COc1cc(O)c(C(=O)Nc2nc(C(=O)NCCN(C(C)C)C(C)C)cs2)cc1OC [Acotiamide],1.22,0.413,0.881,0.785,0.356,0.831
CCc1c(Cl)c(O)c(Cl)c(O)c1C(=O)O[C@H]1[C@H](O)[C@H](OC)[C@H](OC/C2=C\C=C\C[C@H](O)/C(C)=C/[C@H](CC)[C@@H](O[C@@H]3OC(C)(C)[C@@H](OC(=O)C(C)C)[C@H](O)[C@@H]3O)/C(C)=C/C(C)=C/C[C@@H]([C@@H](C)O)OC2=O)O[C@@H]1C [Fidaxomicin],1.59,1.88,1.64,1.94,1.5,1.68
CC(O)(P(=O)(O)O)P(=O)(O)O [Etidronate],1.27,1.25,1.1,1.04,0.55,1.15
CC(=O)NS(=O)(=O)c1ccc(N)cc1 [Sulfacetamide Sodium],1.12,0.648,1.22,0.694,0.673,1.05
COc1ccc(CCc2nc3cc(-c4c(C)noc4C)ccc3n2C[C@H](C)N2CCOCC2)cc1Cl,2.58,1.55,0.967,1.73,1.67,1.78
O=C(O)CC(O)(CC(=O)O)C(=O)O [Citric acid],0.88,0.725,1.02,0.899,0.774,0.991
O=C(/C=C/c1ccc(O)c(O)c1)O[C@H](Cc1ccc(O)c(O)c1)C(=O)O [Rosmarinic acid],0.778,0.874,0.818,0.847,0.532,0.722
CCOC(=O)C1=C[C@@H](OC(CC)CC)[C@H](NC(C)=O)[C@@H](N)C1 [Oseltamivir Phosphate],1.49,1.2,1.23,0.91,0.386,1.62
CC(C)[C@H](N)C(=O)OCCOCn1cnc2c(=O)nc(N)[nH]c21 [Valaciclovir HCl],1.18,1.31,2.3,0.774,1.28,1.37
CCCCCCCC(=O)N[C@H](CN1CCCC1)[C@H](O)c1ccc2c(c1)OCCO2 [Eliglustat],0.75,1.58,1.05,1.48,1.2,1.06
Cc1nc(=O)c2cc(CN(C)c3ccc(C(=O)N[C@@H](CCC(=O)O)C(=O)O)s3)ccc2[nH]1 [Raltitrexed],1.96,2.87,0.703,0.633,2.39,2.76
CN1CCCC(n2nc(Cc3ccc(Cl)cc3)c3ccccc3c2=O)CC1 (configuration not stated) [Azelastine HCl],1.09,0.991,0.881,2.15,1.14,0.789
CO/N=C(\C(=O)N[C@@H]1C(=O)N2C(C(=O)OCOC(=O)C(C)(C)C)=C(/C=C\c3scnc3C)CS[C@H]12)c1csc(N)n1 [Cefditoren Pivoxil],1.06,0.732,1.67,1.03,2.12,1.5

SMILES,Euclidean distance (786-O),Euclidean distance (A549),Euclidean distance (DU145),Euclidean distance (FB),Euclidean distance (HEPG2),Euclidean distance (OVCAR4)
CCOC(=O)CCNc1cc(N2CCc3ccccc3CC2)nc(-c2ccccn2)n1,2,2.58,2.35,2.56,2.41,1.95
C[C@H]1CNCCCN1S(=O)(=O)c1cccc2cncc(F)c12 [Ripasudil (K-115) hydrochloride dihydrate],2.28,0.784,2.78,2.01,1.34,1.12
CCOc1ccccc1OCCN[C@H](C)Cc1ccc(OC)c(S(N)(=O)=O)c1 [Tamsulosin],1.91,1.28,1.73,1.01,1.38,1.6
CC(C)CN(C[C@@H](O)[C@H](Cc1ccccc1)NC(=O)O[C@H]1CO[C@H]2OCC[C@H]21)S(=O)(=O)c1ccc(N)cc1 [Darunavir Ethanolate],0.575,0.867,1.31,0.84,0.355,0.797
C/C(=C\C(=O)OCCCCCCCCC(=O)O)C[C@@H]1OC[C@H](C[C@@H]2O[C@H]2[C@@H](C)[C@H](C)O)[C@@H](O)[C@H]1O [Mupirocin],1.8,0.693,0.636,0.92,0.693,1.35
CO/N=C(/C(=O)N[C@@H]1C(=O)N2C(C(=O)OCOC(=O)C(C)(C)C)=C(C)CS[C@H]12)c1csc(N)n1 [Cefetamet pivoxil hydrochloride],1.66,1.04,1.11,0.939,0.729,0.914
COC(=O)c1ccc(O)cc1 [Methyl 4-hydroxybenzoate],0.944,0.453,0.654,0.862,0.627,1.19
Cc1cccc(-c2[nH]c(C(C)(C)C)nc2-c2ccc3nccnc3c2)n1,1.56,1.18,0.741,0.884,1.48,0.948
CCCCCCCCCCCCCCCC(=O)O[C@@H]1[C@@H](O)[C@@H](O)[C@@H]([C@H](NC(=O)[C@@H]2C[C@@H](CCC)CN2C)[C@H](C)Cl)O[C@@H]1SC [Clindamycin palmitate HCl],1.39,1.05,0.981,1.12,0.578,1.08
COc1nc(C)nc(Cl)c1NC1=NCCN1 [Moxonidine],1.15,0.652,1.39,0.879,2.14,1.43
O=C(Nc1cccc2c(=O)cc(-c3nnn[nH]3)oc12)c1ccc(OCCCCc2ccccc2)cc1 [Pranlukast],0.942,1.36,0.906,0.842,1.13,0.86
C[C@@H]1C[C@H]2[C@@H]3C[C@H](F)C4=CC(=O)C=C[C@]4(C)[C@@]3(F)[C@@H](O)C[C@]2(C)[C@@]1(OC(=O)c1ccco1)C(=O)SCF [fluticasone furoate],2.17,2.7,2.56,2.29,1.53,1.72
Oc1cccc(O)c1 [Resorcinol],1.3,1.19,0.938,1.24,1.33,1.05
N[C@@H]1CCCCN(c2c(F)cc3c(=O)c(C(=O)O)cn(C4CC4)c3c2Cl)C1 [Besifloxacin HCl],0.849,1.19,0.808,0.781,0.864,0.585
CCc1ccc(/C=C2/SC(=S)NC2=O)cc1,0.453,0.809,1.03,1.15,0.771,0.723
O=C(O)C(Cc1ccccc1[N+](=O)[O-])=NNc1nc(-c2ccc(Cl)c(Cl)c2)cs1 (mixture of isomers),0.716,1.16,0.992,2.32,0.514,0.642
O=C(C=Cc1ccccc1)NC(NC(=S)Nc1ccc(Cl)cc1)C(Cl)(Cl)Cl (configuration not stated),1.51,2.16,1.33,1.53,2.23,1.08
CNC(=O)c1nn(C)c2c1C(C)(C)Cc1cnc(Nc3ccc(N4CCN(C)CC4)cc3)nc1-2,2.4,3.03,2.9,3.36,2.65,2.9
CCN(CC)Cc1cc(Nc2ccnc3cc(Cl)ccc23)ccc1O [Amodiaquine hydrochloride],2.94,2.7,1.67,3.45,2.69,2.51
CC(C(=O)O)c1cccc(Oc2ccccc2)c1 (configuration not stated) [Fenoprofen Calcium],0.95,0.634,0.599,0.997,1.16,1.97
COc1ccc(S(=O)(=O)N(C(C)=O)c2ccccc2/C=C/c2cc[n+]([O-])cc2)cc1,2.93,2.94,4.01,2.75,3.08,2.97
C=CCc1ccc(O)c(-c2ccc(O)c(CC=C)c2)c1 [Honokiol],0.998,0.732,1.22,1.46,1.39,1.18
CC1(C)S[C@@H]2[C@H](NC(=O)[C@H](N)c3ccccc3)C(=O)N2[C@H]1C(=O)OCOC(=O)[C@@H]1N2C(=O)C[C@H]2S(=O)(=O)C1(C)C [Sultamicillin],1.46,0.999,0.805,1.26,0.611,1.28
